The supplement of paper PMC9446081
Hit rate of the full screen: of about 39,000 compounds, about 220 (0.56%) showed activity. This excerpt belongs to a sample that is enriched for actives. Unmarked numbers belong to inactive results.

Tested on: Escherichia coli K-12 BW25113
Test: relative growth (OD600 normalised to plate interquartile mean) (fraction); higher = less growth inhibition, active = 0.2 or less
Details: 50 µM; LB; incubation time: overnight (16-24 h)
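Also: Wild-type cells incubated without shaking, value is the mean of two biological replicates.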

| SMILES | relative growth |
| --- | --- |
| NC(=O)c1cc[n+](CC2=C(C(=O)[O-])N3C(=O)C(NC(=O)C(c4ccccc4)S(=O)(=O)[O-])C3SC2)cc1.[Na+] (stereo not drawn) | 1.08 |
| C[C@@H]1CN([C@@H](C)CO)C(=O)c2cc(NS(=O)(=O)c3ccc(F)cc3)ccc2O[C@@H](C)CCCCO[C@H]1CN(C)Cc1ccccc1 | 0.979 |
| NNC(=O)c1c(O)c2c([nH]c1=O)CCCC2 | 0.95 |
| NCCCC[C@H](NC(=O)[C@@H](NC(=O)[C@H](Cc1c[nH]c2ccccc12)NC(=O)[C@H](CCCCN)NC(=O)[C@H](CCCCN)NC(=O)[C@H](Cc1c[nH]c2ccccc12)NC(=O)[C@H](Cc1c[nH]c2ccccc12)NC(=O)[C@H](CCCCN)NC(=O)[C@@H](N)CCCCN)C(c1ccccc1)c1ccccc1)C(N)=O | 0.149 (active) |
| COc1ccc(-c2c(C)oc3ccc(Cl)cc23)cc1 | 0.992 |
| CO/N=C(\C(=O)N[C@@H]1C(=O)N2C(C(=O)O)=C(CSc3nnnn3C)CS[C@H]12)c1csc(N)n1 | 0.0456 (active) |
| CON=C(C(=O)NC1C(=O)N2C(C(=O)[O-])=C(COC(N)=O)CSC12)c1ccco1.[Na+] (stereo not drawn) | 0.0464 (active) |
| COCCOC(=O)N1C(=O)[C@@]2(c3cc(C#Cc4ccc(OC)cc4)ccc31)[C@H](C(=O)N1CCN(c3ncccn3)CC1)[C@H]1C(=O)O[C@H](c3ccccc3)[C@H](c3ccccc3)N1[C@@H]2c1ccccc1OCCO | 1.07 |
| CCN1CCN(C(=O)NC(C(=O)NC2C(=O)N3C(C(=O)O)=C(CSc4nnnn4C)CSC23)c2ccc(O)cc2)C(=O)C1=O (stereo not drawn) | 0.046 (active) |
| Cc1ccc(S(=O)(=O)Nc2ccc3c(c2)C(=O)N([C@@H](C)CO)C[C@H](C)[C@@H](CN(C)S(=O)(=O)c2cn(C)cn2)O3)cc1 | 0.932 |
| C[C@H]1CN([C@@H](C)CO)C(=O)c2cc(NC(=O)CCN3CCOCC3)ccc2O[C@H]1CN(C)C(=O)NC1CCCCC1 | 0.98 |
| O=C1OCCN1N=Cc1ccc([N+](=O)[O-])o1 | 0.0457 (active) |
| Cc1ccc(S(=O)(=O)N(C)C[C@H]2Oc3c(NC(=O)c4cnccn4)cccc3C(=O)N([C@H](C)CO)C[C@@H]2C)cc1 | 0.975 |
| CCOC(=O)c1c(C)cc(O)c(C=O)c1O | 0.0424 (active) |
| CC1=C(C(=O)O)N2C(=O)[C@@H](NC(=O)[C@H](N)c3ccc(O)cc3)[C@H]2SC1 | 1.06 |
| CC(C)NC(=O)Nc1ccc2c(c1)C(=O)N([C@H](C)CO)C[C@@H](C)[C@H](CN(C)S(=O)(=O)c1ccc(Cl)cc1)O2 | 1.03 |
| COc1ccc(C(=O)Nc2ccc3c(c2)C(=O)N(C)[C@@H]2CC[C@@H](CC(=O)NCC4CC4)O[C@H]2CO3)cc1 | 0.96 |
| C[C@H]1CN([C@@H](C)CO)C(=O)c2cc(NC(=O)CCCCCC(=O)Nc3ccccc3N)ccc2O[C@H]1CN(C)CC1CCCCC1 | 0.97 |
| CC(=O)N(C)C[C@@H]1Oc2ncc(C#C[C@@H](C)O)cc2C(=O)N([C@@H](C)CO)C[C@H]1C | 1.01 |
| NCC1CCN(Cc2ccccc2)CC1 | 1.02 |

| SMILES | relative growth |
| --- | --- |
| NCCCC[C@@H](N)C(=O)N[C@@H](Cc1c[nH]c2ccccc12)C(=O)N[C@@H](CCCCN)C(=O)O | 0.994 |
| COC1(NC(=O)CSCC#N)C(=O)N2C(C(=O)[O-])=C(CSc3nnnn3C)CSC21.[Na+] (stereo not drawn) | 0.0458 (active) |
| C[N+]1(C)C2CCC1CC(OC(=O)C(O)c1ccccc1)C2.[Br-] (stereo not drawn) | 0.924 |
| c1n[nH]nc1SSc1cn[nH]n1 | 0.536 |
| C[C@H]1CC/C=C\[C@H]2O[C@@]34C=CCN(c5ccc6ccccc6c5)C(=O)[C@H]3N(CCO)C(=O)[C@@H]4[C@@H]2C(=O)O1 | 0.983 |
| CN(C)CCC=C1c2ccccc2COc2ccc(CC(=O)O)cc21.Cl | 0.0442 (active) |
| CCC(=O)Nc1ccc(Cl)cc1 | 1 |
| CN(C)CCC=C1c2ccccc2COc2ccccc21.Cl | 1.03 |
| CC(N)O.Cc1cc(CC(C)CC(C)(C)C)n(O)c(=O)c1 (stereo not drawn) | 0.0449 (active) |
| CCN1CCN(c2cc3c(cc2F)c(=O)c(C(=O)O)cn3C2CC2)CC1 | 0.0449 (active) |
| CC1(C)SC2C(NC(=O)C(N)c3ccc(O)cc3)C(=O)N2C1C(=O)O (stereo not drawn) | 1.1 |
| C[C@@H]1CN([C@@H](C)CO)C(=O)c2cc(NC(=O)Nc3ccc(F)cc3)ccc2O[C@@H](C)CCCCO[C@@H]1CN(C)Cc1ccncc1 | 0.93 |
| Cc1cn2nc([C@@H]3CCCCN3C(=O)c3cc(Cl)ccc3NS(C)(=O)=O)cc2nc1N1CC[C@H](N)C1 | 0.981 |
| C[C@@H]1CN([C@H](C)CO)C(=O)c2cc(NC(=O)Nc3cccc4ccccc34)ccc2O[C@@H]1CN(C)C(=O)NC1CCCCC1 | 1 |
| CCCCCOc1ccc(-c2cc(-c3ccc(C(=O)N[C@H]4C[C@@H](O)[C@@H](O)NC(=O)[C@H]5[C@@H](O)[C@@H](C)CN5C(=O)[C@H]([C@@H](O)CC(N)=O)NC(=O)[C@H]([C@@H](O)[C@@H](O)c5ccc(O)c(OS(=O)(=O)O)c5)NC(=O)[C@H]5C[C@@H](O)CN5C(=O)[C@H]([C@@H](C)O)NC4=O)cc3)no2)cc1 | 0.952 |
| CC1=C(/C=C/C(C)=C/C=C/C(C)=C/C(=O)O)C(C)(C)CCC1 | 0.987 |
| Cc1noc(C)c1S(=O)(=O)Nc1ccc2c(c1)C(=O)N([C@@H](C)CO)C[C@H](C)[C@@H](CN(C)Cc1ccccc1)O2 | 0.968 |
| Cc1scc2c1N(C(=O)CN1CCN(C)CC1)c1ccccc1NC2=O.Cl | 0.044 (active) |
| CC(C)(C)c1cc2[nH]c(N)nc(=N)n2n1 | 1.01 |
| Cc1ccc(S(=O)(=O)Nc2ccc3c(c2)C(=O)N([C@H](C)CO)C[C@H](C)[C@@H](CN(C)C(=O)C2CCCCC2)OCCCC[C@H](C)O3)cc1 | 0.998 |

| SMILES | relative growth |
| --- | --- |
| CN(C)C1C(O)=C(C(N)=O)C(=O)C2(O)C(O)=C3C(=O)c4c(O)ccc(Cl)c4C(C)(O)C3CC12.Cl (stereo not drawn) | 0.0595 (active) |
| O=C(/C=C/c1cccc(-c2cn(-c3cccc(C(=O)N4CCC5(CC4)C(=O)NCN5c4ccccc4)c3)nn2)c1)NO | 0.972 |
| COC(=O)N/N=C/c1c[n+]([O-])c2ccccc2[n+]1[O-] | 0.0462 (active) |
| C[C@H](CO)N1C[C@H](C)[C@@H](CN(C)Cc2ccc(C(=O)O)cc2)OCCCC[C@H](C)Oc2ccc(NC(=O)Nc3ccc4c(c3)OCO4)cc2C1=O | 0.95 |
| C[C@@H]1CN([C@H](C)CO)C(=O)Cc2cc(NC(=O)Cc3cn(C)c4ccccc34)ccc2O[C@H]1CN(C)CC1CCCCC1 | 1.02 |
| C[C@H]1CN([C@@H](C)CO)C(=O)Cc2cc(NC(=O)Nc3ccccc3)ccc2O[C@H]1CN(C)Cc1ccc(Oc2ccccc2)cc1 | 1.01 |
| CN(C)CCCNC(=O)C[C@@H]1CC[C@@H]2[C@@H](COc3ccc(NC(=O)c4cccc(F)c4)cc3C(=O)N2C)O1 | 0.965 |
| C[C@H]1CN([C@@H](C)CO)C(=O)Cc2cc(NC(=O)CCCCCC(=O)Nc3ccccc3N)ccc2O[C@H]1CN(C)C(=O)Nc1ccc(C(F)(F)F)cc1 | 0.958 |
| C[C@H]1CN([C@@H](C)CO)C(=O)c2ccccc2-c2ccccc2CO[C@H]1CN(C)S(=O)(=O)c1ccc(C(F)(F)F)cc1 | 1.04 |
| Cl.Nc1c2c(nc3ccccc13)CCCC2 | 0.911 |
| N[C@@H]1[C@H]2CN(c3nc4c(cc3F)c(=O)c(C(=O)O)cn4-c3ccc(F)cc3F)C[C@@H]12 | 0.0389 (active) |
| Nc1ncccc1O | 1.03 |
| COc1ccc(C#Cc2ccc3c(c2)O[C@@H](CN(C)C(C)=O)[C@@H](C)CN([C@@H](C)CO)S3(=O)=O)cc1 | 1.03 |
| CNC[C@H]1Oc2ccc(NC(=O)CCN3CCOCC3)cc2CC(=O)N([C@@H](C)CO)C[C@@H]1C | 0.977 |
| C[C@H](CO)N1C[C@H](C)[C@@H](CN(C)C(=O)c2cnccn2)Oc2cc(Br)ccc2S1(=O)=O | 0.986 |
| COc1ccc(Cc2cnc(N)nc2N)cc1OC | 0.0502 (active) |
| C[C@@H]1CN([C@@H](C)CO)C(=O)c2cccc(NC(=O)Nc3ccc(F)cc3)c2O[C@H]1CN(C)S(=O)(=O)c1cn(C)cn1 | 0.984 |
| O=[N+]([O-])c1ccc(O)c2ncccc12 | 0.0542 (active) |
